From PubChem BioAssay (NCI)
About 83,000 compounds went through this panel and 20% of them were active in at least one assay; those are over-represented in the sample as a whole.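 Assay: single dose, 48 h. Readout: percent growth (0 = no net growth; negative = cell death). Active: <10.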 The source made the active and inactive calls.

What was measured:
Assay in all cases: NCI-60 one-dose screen, 48 h (100 = growth as untreated, 0 = no growth, -100 = all killed)
K-562 leukemia = conditions: 10 µM unless noted
MALME-3M melanoma = conditions: 10 µM unless noted
MDA-MB-231 breast = conditions: 10 µM unless noted
RXF 393 renal = conditions: 10 µM unless noted
SF-268 CNS = conditions: 10 µM unless noted
SF-295 CNS = conditions: 10 µM unless noted
SF-539 CNS = conditions: 10 µM unless noted
UACC-257 melanoma = conditions: 10 µM unless noted
M14 melanoma = conditions: 10 µM unless noted
HCT-15 colon = conditions: 10 µM unless noted
SNB-75 CNS = conditions: 10 µM unless noted
SNB-19 CNS = conditions: 10 µM unless noted
U251 CNS = conditions: 10 µM unless noted
PC-3 prostate = conditions: 10 µM unless noted
SK-MEL-5 melanoma = conditions: 10 µM unless noted
UACC-62 melanoma = conditions: 10 µM unless noted
LOX IMVI melanoma = conditions: 10 µM
SK-MEL-28 melanoma = conditions: 10 µM unless noted
DU-145 prostate = conditions: 10 µM unless noted
HT29 colon = conditions: 10 µM unless noted

Measured: growth

O=C(NCCc1ccccc1)/C(=C\c1ccc(Cl)cc1Cl)NC(=O)c1ccccc1
inactive: K-562 leukemia 122% | MALME-3M melanoma 79.4% | MDA-MB-231 breast 90.8% | RXF 393 renal 92.8% | SF-268 CNS 95% | SF-295 CNS 99.5% | SF-539 CNS 94.1% | UACC-257 melanoma 96.6% | M14 melanoma 96.4% | HCT-15 colon 98.4% | SNB-75 CNS 83.4% | SNB-19 CNS 99.2% | U251 CNS 97% | PC-3 prostate 88.8% | SK-MEL-5 melanoma 96.4% | UACC-62 melanoma 98.6% | LOX IMVI melanoma 92.7% | SK-MEL-28 melanoma 105%

Cn1c(=O)c2nc3c(=O)n(C)c(=O)n(C)c3nc2n(C)c1=O
inactive: DU-145 prostate 117% | MALME-3M melanoma 120% | MDA-MB-231 breast 109% | SF-268 CNS 108% | SF-295 CNS 107% | SF-539 CNS 91.7% | M14 melanoma 97% | HCT-15 colon 109% | HT29 colon 109% | SNB-75 CNS 92.4% | SNB-19 CNS 92.3% | U251 CNS 103% | PC-3 prostate 97.4% | SK-MEL-5 melanoma 106% | UACC-62 melanoma 94.4% | LOX IMVI melanoma 105% | SK-MEL-28 melanoma 122%

O=S(Cc1ccccc1)/C(=C/NC(=S)Nc1cc(Cl)ccc1Cl)c1ccccc1 (centres undefined)
inactive: DU-145 prostate 106% | MDA-MB-231 breast 100% | RXF 393 renal 103% | SF-268 CNS 93.1% | SF-295 CNS 103% | SF-539 CNS 115% | UACC-257 melanoma 99.5% | M14 melanoma 96.8% | HCT-15 colon 107% | SNB-75 CNS 89.9% | SNB-19 CNS 104% | U251 CNS 101% | PC-3 prostate 94.1% | SK-MEL-5 melanoma 102% | UACC-62 melanoma 98.6% | LOX IMVI melanoma 94.3% | SK-MEL-28 melanoma 109%

CCOC(=O)C(COS(C)(=O)=O)(COS(C)(=O)=O)C(=O)OCC
inactive: K-562 leukemia 101% | MALME-3M melanoma 122% | MDA-MB-231 breast 109% | RXF 393 renal 112% | SF-268 CNS 99% | SF-295 CNS 111% | SF-539 CNS 112% | UACC-257 melanoma 105% | M14 melanoma 104% | HCT-15 colon 107% | HT29 colon 108% | SNB-75 CNS 99.4% | SNB-19 CNS 106% | U251 CNS 101% | PC-3 prostate 98.5% | SK-MEL-5 melanoma 109% | UACC-62 melanoma 103% | LOX IMVI melanoma 98.3% | SK-MEL-28 melanoma 105%

CCOC(=O)/C(O)=C(\C=N\C(=S)Nc1ccc(Cl)c(Cl)c1)C(=O)OCC
inactive: K-562 leukemia 92.7% | MALME-3M melanoma 89.3% | MDA-MB-231 breast 94.3% | RXF 393 renal 97.9% | SF-268 CNS 104% | SF-295 CNS 105% | SF-539 CNS 73.9% | UACC-257 melanoma 98.6% | HCT-15 colon 89.3% | HT29 colon 92.8% | SNB-75 CNS 82% | SNB-19 CNS 104% | U251 CNS 98.2% | PC-3 prostate 86.9% | SK-MEL-5 melanoma 91.7% | UACC-62 melanoma 88.4% | LOX IMVI melanoma 92.9% | SK-MEL-28 melanoma 109%

COc1ccc(Br)c2c1C(=O)CC2
inactive: DU-145 prostate 127% | MALME-3M melanoma 113% | MDA-MB-231 breast 106% | SF-268 CNS 91.3% | SF-295 CNS 111% | SF-539 CNS 106% | UACC-257 melanoma 119% | M14 melanoma 110% | HCT-15 colon 110% | HT29 colon 106% | SNB-75 CNS 99.6% | SNB-19 CNS 108% | U251 CNS 107% | PC-3 prostate 96.6% | SK-MEL-5 melanoma 109% | UACC-62 melanoma 90.4% | LOX IMVI melanoma 104% | SK-MEL-28 melanoma 135%

COC(=O)C1=C(C)C(=O)CC1
inactive: K-562 leukemia 96.1% | MALME-3M melanoma 137% | MDA-MB-231 breast 102% | RXF 393 renal 143% | SF-268 CNS 111% | SF-295 CNS 135% | SF-539 CNS 109% | UACC-257 melanoma 110% | M14 melanoma 105% | HCT-15 colon 121% | HT29 colon 98.3% | SNB-75 CNS 94.4% | SNB-19 CNS 104% | U251 CNS 115% | PC-3 prostate 96.2% | SK-MEL-5 melanoma 110% | UACC-62 melanoma 100% | LOX IMVI melanoma 118% | SK-MEL-28 melanoma 110%

CCCCn1cnc2c(=O)[nH]cnc21
inactive: K-562 leukemia 97.7% | MALME-3M melanoma 158% | MDA-MB-231 breast 98.4% | RXF 393 renal 118% | SF-268 CNS 110% | SF-295 CNS 100% | SF-539 CNS 104% | UACC-257 melanoma 121% | M14 melanoma 103% | HCT-15 colon 105% | HT29 colon 104% | SNB-75 CNS 89.6% | SNB-19 CNS 96.9% | U251 CNS 109% | PC-3 prostate 94.2% | SK-MEL-5 melanoma 119% | UACC-62 melanoma 95.7% | LOX IMVI melanoma 109% | SK-MEL-28 melanoma 107%

Cc1cc2c3ccc(C)[n+](C)c3ccc2n1C
inactive: DU-145 prostate 46.7% | MALME-3M melanoma 46.9% | MDA-MB-231 breast 33.6% | RXF 393 renal 61.6% | SF-268 CNS 19% | SF-295 CNS 26.4% | SF-539 CNS 67.5% | UACC-257 melanoma 32.2% | M14 melanoma 92.7% | HCT-15 colon 104% | HT29 colon 39.9% | SNB-75 CNS 67.6% | SNB-19 CNS 30.6% | U251 CNS 12.4% | SK-MEL-5 melanoma 48.2% | UACC-62 melanoma 78.9% | LOX IMVI melanoma 43.9% | SK-MEL-28 melanoma 86%
active: PC-3 prostate 8.69%

Cc1nc(C)c(C(=O)O)cc1C(=O)O
inactive: K-562 leukemia 99.6% | MALME-3M melanoma 105% | MDA-MB-231 breast 108% | RXF 393 renal 117% | SF-268 CNS 116% | SF-295 CNS 118% | SF-539 CNS 95% | UACC-257 melanoma 111% | M14 melanoma 114% | HCT-15 colon 103% | HT29 colon 109% | SNB-75 CNS 91.5% | SNB-19 CNS 109% | U251 CNS 107% | PC-3 prostate 99.7% | SK-MEL-5 melanoma 111% | UACC-62 melanoma 105% | LOX IMVI melanoma 95.8% | SK-MEL-28 melanoma 112%

CCCCN(C(=O)CC)c1ccccc1
inactive: DU-145 prostate 99.7% | MALME-3M melanoma 100% | MDA-MB-231 breast 105% | RXF 393 renal 115% | SF-268 CNS 98.6% | SF-295 CNS 99.8% | SF-539 CNS 100% | UACC-257 melanoma 95.5% | HCT-15 colon 108% | HT29 colon 100% | SNB-75 CNS 89.8% | SNB-19 CNS 99.9% | U251 CNS 97.6% | PC-3 prostate 103% | SK-MEL-5 melanoma 100% | UACC-62 melanoma 99.2% | LOX IMVI melanoma 97.4% | SK-MEL-28 melanoma 104%

CC(=O)OCC1OC(n2cnc3c(=S)nc(N)[nH]c32)C(OC(C)=O)C1OC(C)=O (centres undefined)
inactive: DU-145 prostate 53.1% | MALME-3M melanoma 84.4% | MDA-MB-231 breast 63.5% | SF-268 CNS 76.8% | SF-295 CNS 40% | SF-539 CNS 85.7% | M14 melanoma 37.6% | HCT-15 colon 79.3% | HT29 colon 74.6% | SNB-75 CNS 56% | SNB-19 CNS 99.9% | U251 CNS 93.1% | PC-3 prostate 104% | SK-MEL-5 melanoma 99.4% | UACC-62 melanoma 65.2% | LOX IMVI melanoma 19.7% | SK-MEL-28 melanoma 114%

CC(=O)Nc1ccc(/C=C2\SC(=S)N(/C=C(\C(C)=O)C(N)=O)C2=O)cc1
inactive: DU-145 prostate 106% | MALME-3M melanoma 87.8% | MDA-MB-231 breast 98.9% | RXF 393 renal 93% | SF-268 CNS 96.2% | SF-295 CNS 93.6% | SF-539 CNS 92.5% | UACC-257 melanoma 87.8% | M14 melanoma 81% | HCT-15 colon 98.2% | HT29 colon 97.4% | SNB-75 CNS 82.4% | U251 CNS 90.3% | PC-3 prostate 78.5% | SK-MEL-5 melanoma 88.7% | UACC-62 melanoma 87.6% | LOX IMVI melanoma 78.3% | SK-MEL-28 melanoma 93.4%

OC(CCN1CCCCC1)(c1ccccc1)c1ccccc1
inactive: DU-145 prostate 115% | MALME-3M melanoma 95.4% | MDA-MB-231 breast 105% | RXF 393 renal 91.7% | SF-268 CNS 104% | SF-295 CNS 111% | SF-539 CNS 117% | UACC-257 melanoma 100% | HCT-15 colon 104% | HT29 colon 96.1% | SNB-75 CNS 85.8% | SNB-19 CNS 110% | U251 CNS 100% | PC-3 prostate 96% | SK-MEL-5 melanoma 97.4% | UACC-62 melanoma 106% | LOX IMVI melanoma 97.2% | SK-MEL-28 melanoma 112%

NNC(=O)N/N=C1\C(=O)N(c2nccs2)C(=O)C(=O)C1c1nc2ccccc2s1 (centres undefined)
inactive: DU-145 prostate 103% | MALME-3M melanoma 98.7% | MDA-MB-231 breast 90.4% | RXF 393 renal 106% | SF-268 CNS 96.3% | SF-295 CNS 109% | SF-539 CNS 106% | UACC-257 melanoma 68.9% | M14 melanoma 105% | HCT-15 colon 116% | HT29 colon 94.1% | SNB-75 CNS 81.8% | U251 CNS 80% | SK-MEL-5 melanoma 96.5% | UACC-62 melanoma 90.5% | LOX IMVI melanoma 96.3% | SK-MEL-28 melanoma 112%

N#C/C(=C\c1ccc(C#N)cc1)C(=O)c1ccccc1
inactive: DU-145 prostate 107% | MALME-3M melanoma 109% | MDA-MB-231 breast 104% | SF-268 CNS 104% | SF-295 CNS 107% | SF-539 CNS 96.8% | UACC-257 melanoma 97.7% | M14 melanoma 95.7% | HCT-15 colon 95.7% | HT29 colon 104% | SNB-75 CNS 77.8% | SNB-19 CNS 93.4% | U251 CNS 94.3% | PC-3 prostate 87.6% | SK-MEL-5 melanoma 106% | UACC-62 melanoma 92.8% | LOX IMVI melanoma 98.8% | SK-MEL-28 melanoma 121%
